Read-out in test [1]: xenobiotic metabolism (CYP1A1), CYP1A1 (gene 1543)
The experiment in a line: CLD_CYP1A1_6hr: CellzDirect (CLD) Gene Expression Assay for xenobiotic metabolism (CYP1A1) at 6 hours (AID 2283661).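 As to AC50: potency for transcript induction above DMSO vehicle baseline.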 A digest of the protocol: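 Primary human hepatocytes from two donors, compound versus 0.2% DMSO vehicle. CYP1A1 mRNA measured 6 h after dosing by quantitative nuclease protection assay with chemiluminescent read-out; induction fitted relative to DMSO, cytotoxicity flagged by microscopy.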

Read-out in test [2]: xenobiotic metabolism (CYP1A2), CYP1A2 (gene 1544)
The test can be described thus: CLD_CYP1A2_6hr: CellzDirect (CLD) Gene Expression Assay for xenobiotic metabolism (CYP1A2) at 6 hours (AID 2283663).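 As to AC50: potency is for induction meaning a rise in mRNA above DMSO.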 A digest of the protocol:
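Primary human hepatocytes from two donor preparations, dosed daily with multiple concentrations in 0.2% DMSO and harvested at 6 h. CYP1A2 mRNA induction measured by chemiluminescent qNPA, gain of signal fitted against DMSO; cytotoxicity flagged morphologically.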

Read-out in test [3]: glucuronosyltransferase (UGT1A1), UGT1A1 (gene 54658)
The experiment in a line: CLD_UGT1A1_6hr: CellzDirect (CLD) Gene Expression Assay for glucuronosyltransferase (UGT1A1) at 6 hours (AID 2283672). A digest of the protocol:
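Primary human hepatocytes from two donor preparations, dosed with fresh solutions in 0.2% DMSO, harvested at 6 h. UGT1A1 mRNA measured by qNPA chemiluminescence; induction fitted upward versus DMSO.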

The nature of test [4]: CLD_ACTIN_6hr: CellzDirect (CLD) Gene Expression Assay for Baseline Control (Actin) at 6 hours (AID 2283676).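 Also: active means increased actin mRNA relative to DMSO vehicle.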 A digest of the protocol: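 Primary human hepatocytes dosed with fresh chemical solutions (vehicle 0.2% DMSO), harvested at 6 h. Actin mRNA quantified by quantitative nuclease protection assay with chemiluminescent read-out, as background control relative to DMSO.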

Test [5] can be described thus: CCTE_Padilla_ZF_144hpf_TERATOSCORE: (Legacy) CCTE's 144 Hour Post-fertilization zebrafish Assay Teratoscore, Padilla Lab (AID 2283679; active = hit-call score of the fitted dose curve at least 0.9, where 1 is the maximum; inactive = score below 0.9;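 as to AC50: zebrafish embryos with chorions exposed by immersion from 6-8 hpf to 5 dpf with daily renewal; teratogenicity score from eye scoring of death hatching and malformations at 144 hpf; higher score means more developmental defects relative to DMSO baseline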). The essentials:
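Larvae scored by eye at 144 hpf for death, hatching and malformations after a day in clean Hanks'. Before that, daily-renewed exposure at 80 uM (0.4% DMSO, 26C) from roughly 6-8 hpf through 5 dpf, 4 embryos per chemical.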

Read-out in test [6]: xenobiotic metabolism (CYP1A2), CYP1A2 (gene 1544)
The experiment in a line: CLD_CYP1A2_24hr: CellzDirect (CLD) Gene Expression Assay for xenobiotic metabolism (CYP1A2) at 24 hours (AID 2283683). A digest of the protocol:
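Primary human hepatocytes from two donor preparations dosed daily with multiple concentrations of chemical, 0.2% DMSO vehicle. CYP1A2 mRNA at 24 h quantified by qNPA chemiluminescence; gain of signal analyzed relative to DMSO. Cytotoxicity flagged by phase-contrast morphology.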

Read-out in test [7]: ABC Transporter (ABCB1), ABCB1 (gene 5243)
The experiment in a line: CLD_ABCB1_24hr: CellzDirect (CLD) Gene Expression Assay for ABC Transporter (ABCB1) at 24 hours (AID 2283684). The essentials: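 Primary human hepatocytes, two donor preparations, dosed daily with fresh solutions; vehicle 0.2% DMSO; harvested at 24 h. ABCB1 mRNA measured by quantitative nuclease protection assay (chemiluminescence); morphology-based cytotoxicity annotated.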

Read-out in test [8]: Cytochrome P450 2B6 (Homo sapiens) (UniProt P20813)
The experiment in a line: CLD_CYP2B6_24hr: CellzDirect (CLD) Gene Expression Assay for xenobiotic metabolism (CYP2B6) at 24 hours (AID 2283686). The essentials: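 Primary human hepatocytes dosed daily for two days with fresh solutions, harvested at 24 hours; mRNA induction quantified by qNPA chemiluminescence, gain of signal vs 0.2% DMSO vehicle. Cytotoxicity annotated from phase-contrast morphology.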

Read-out in test [9]: Cytochrome P450 2C9 (Homo sapiens) (UniProt P11712)
The test can be described thus: CLD_CYP2C9_24hr: CellzDirect (CLD) Gene Expression Assay for xenobiotic metabolism (CYP2C9) at 24 hours (AID 2283688). A digest of the protocol:
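Primary human hepatocytes from two donor preparations, dosed daily for two days at multiple concentrations; vehicle 0.2% DMSO. CYP2C9 mRNA induction at 24 h measured by qNPA chemiluminescence relative to DMSO; cytotoxicity annotated from morphology.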

Read-out in test [10]: Cytochrome P450 3A4 (Homo sapiens) (UniProt P08684)
The experiment in a line: CLD_CYP3A4_24hr: CellzDirect (CLD) Gene Expression Assay for xenobiotic metabolism (CYP3A4) at 24 hours (AID 2283689). The essentials:
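Primary human hepatocytes from two donors dosed daily with fresh compound for two days, 0.2% DMSO vehicle. CYP3A4 mRNA at 24 hr by qNPA chemiluminescence; gain-of-signal fit versus DMSO, cytotoxicity flagged by morphology.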

Read-out in test [11]: alkyl and aryl transferase (GSTA2), GSTA2 (gene 2939)
The test can be described thus: CLD_GSTA2_24hr: CellzDirect (CLD) Gene Expression Assay for alkyl and aryl transferase (GSTA2) at 24 hours (AID 2283693). A digest of the protocol:
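Primary human hepatocytes (two donor preparations) dosed daily for two days with chemicals at multiple concentrations (vehicle 0.2% DMSO); GSTA2 mRNA at 24 h measured by qNPA chemiluminescence, gain-of-signal versus DMSO.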

Test [12] has as its system Thyroperoxidase (TPO), gene 54314. The experiment in a line: CCTE_Simmons_AUR_rTPO: CCTE's Amplex UltraRed Assay for Thyroperoxidase (TPO) Inhibition, Simmons Lab (AID 2283662).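 Also: potency for loss of signal meaning inhibition of peroxidase activity.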 The essentials: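 Endpoint is decreased Amplex UltraRed fluorescence after a 30-min, 37C reaction of rat thyroid microsomes with 300 uM H2O2. Eight test concentrations (5 nM–87.5 uM final) in 0.5% DMSO, three biological replicates each.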

Test [13] can be described thus: CCTE_Simmons_CellTiterGLO_HEK293T: Viability Assessment in CCTE's Assays for Thyroperoxidase (TPO) Inhibition, Simmons Lab (AID 2283665).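 Also: cells exposed to compound for 24 h before readout; actives reduce ATP signal below DMSO vehicle meaning cytotoxicity.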 The essentials: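 HEK293T cells in DMEM with 1% FBS, dosed 24 h at 37C with 8 concentrations, 5 nM–87.5 uM final, 0.5% DMSO. ATP measured by CellTiter Glo luminescence; loss of signal vs DMSO, three biological replicates.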
In general terms: Cellular ATP, detected with luciferase, serves as a proxy for viable cell number.

A short description of test [14]: Tanguay_ZF_120hpf_TR_legacy: (Legacy) Oregon State University Tanguay Lab 120 Hour Post-fertilization zebrafish Assay for Touch Response (AID 2283667). The essentials: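 Tropical 5D wild-type zebrafish embryos were exposed statically in sealed, foil-covered plates at 28C until 120 hpf, with 0.64% (vol/vol) final DMSO. Touch response was scored as present or absent; embryos that died were not scored.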

Read-out in test [15]: organic anion transporter (SLCO1B1), SLCO1B1 (gene 10599)
The experiment in a line: CLD_SLCO1B1_6hr: CellzDirect (CLD) Gene Expression Assay for organic anion transporter (SLCO1B1) at 6 hours (AID 2283668).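 Also: active means mRNA induction above DMSO baseline.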 A digest of the protocol:
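Primary human hepatocytes dosed daily with test chemicals (multiple concentrations) in 0.2% DMSO vehicle; harvested at 6 h. SLCO1B1 mRNA quantified by qNPA chemiluminescence, fitted as gain-of-signal versus DMSO; cytotoxicity from phase-contrast morphology flagged alongside.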

A short description of test [16]: CLD_ACTIN_24hr: CellzDirect (CLD) Gene Expression Assay for Baseline Control (Actin) at 24 hours (AID 2283670). A digest of the protocol:
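Primary human hepatocytes dosed over multiple concentrations with 0.2% DMSO vehicle; actin mRNA measured at 24 h by qNPA chemiluminescence. Background control endpoint, fitted as gain of signal versus DMSO.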

Read-out in test [17]: Cytochrome P450 (CYP24A1_1), CYP24A1 (gene 1591)
The test can be described thus: LTEA_HepaRG_CYP24A1_1: Life Technologies and Expression Analysis (LTEA) Assay for Cytochrome P450 (CYP24A1_1) using HepaRG (AID 2283671; active = hit-call score of the fitted dose curve at least 0.9, where 1 is the maximum; inactive = score below 0.9). Conditions: mRNA level, 48 h; actives raise or lower the signal. A digest of the protocol:
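HepaRG, 48 h exposure, 8-pt half-log series from 100 uM in 0.5% DMSO, duplicates. Readout: TaqMan qRT-PCR of CYP24A1 mRNA, housekeeping-normalized (ACTB/GAPDH/POLR2A). Bidirectional curve fit vs DMSO baseline.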

Read-out in test [18]: HMG-CoA synthase (HMGCS2), HMGCS2 (gene 3158)
The test can be described thus: CLD_HMGCS2_24hr: CellzDirect (CLD) Gene Expression Assay for HMG-CoA synthase (HMGCS2) at 24 hours (AID 2283691). The essentials: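 Primary human hepatocytes from two donor preparations, dosed daily with fresh solutions; vehicle 0.2% DMSO, 24 h harvest. HMGCS2 mRNA quantified by qNPA with S1 nuclease digestion and chemiluminescence; gain fitted versus DMSO, cytotoxicity annotated by morphology.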

Results filed as inconclusive are left out. Calls of active or inactive are those of the source. The calls were made as follows, unless noted: active = hit-call score of the fitted dose curve at least 0.9, where 1 is the maximum; inconclusive = response in the unintended direction; inactive = score below 0.9.

Cytochrome P450 3A4 (Homo sapiens), sequence (P08684 whole entry, looked up): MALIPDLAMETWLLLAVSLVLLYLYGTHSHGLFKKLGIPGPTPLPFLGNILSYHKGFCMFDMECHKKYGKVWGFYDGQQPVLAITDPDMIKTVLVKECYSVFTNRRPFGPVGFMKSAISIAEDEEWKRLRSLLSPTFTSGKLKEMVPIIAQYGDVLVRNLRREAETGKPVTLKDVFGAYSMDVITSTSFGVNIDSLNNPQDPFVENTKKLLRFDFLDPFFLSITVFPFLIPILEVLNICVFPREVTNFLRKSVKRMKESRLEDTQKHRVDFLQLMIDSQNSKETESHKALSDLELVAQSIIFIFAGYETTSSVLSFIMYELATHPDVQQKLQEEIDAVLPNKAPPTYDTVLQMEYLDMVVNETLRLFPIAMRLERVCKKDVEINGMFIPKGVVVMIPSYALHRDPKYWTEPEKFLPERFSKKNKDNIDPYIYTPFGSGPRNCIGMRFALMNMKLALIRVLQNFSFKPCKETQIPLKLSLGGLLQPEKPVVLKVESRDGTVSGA

`COC(=O)c1ccccc1CS(=O)(=O)NC(=O)Nc1nc(OC)cc(OC)n1`: the AC50 in [1] and in test [6] was 20 µM (active) in each case. For the same compound, the outcome in test [2], in test [3], in test [4], in test [5], in [7] and in [8] was inactive. Besides, the call in test [9], in test [10] and in [11] was inactive.
For the compound `O=C1c2ccccc2C(=O)N1SC(Cl)(Cl)Cl`, the AC50 is 27.3 µM (active) in test [12], 9.19 µM (active) in test [13] and 19.3 µM (active) in test [5]. In addition, the compound was called inactive in test [14], in test [15], in test [16], in test [17], in test [7] and in test [11].
With `CCOc1nc(NC)nc(NC(=O)NS(=O)(=O)c2ccccc2C(=O)OC)n1`, the outcome in [1], in test [2], in [15], in test [16], in test [3] and in test [5] was inactive. Moreover, the result in test [7], in [9] and in test [10] was inactive. Moreover, in [6], the AC50 was 7.74 µM (active).
Consider `CCC(C)Nc1c([N+](=O)[O-])cc(C(C)(C)C)cc1[N+](=O)[O-]` (configuration not stated), for which the AC50 was 3.41 µM (active) in test [1]; 5.44 µM (active) in test [2]; 3.05 µM (active) in [6]; 3.63 µM (active) in test [8]; 3.84 µM (active) in test [10]. In addition, the result in [14], in test [17], in test [3], in [7] and in test [11] was inactive.
Take `C#CCN1C(=O)COc2cc(F)c(N3C(=O)C4=C(CCCC4)C3=O)cc21`: the call in test [14], in test [15], in [4], in test [6], in [7] and in [9] was inactive. The result in test [18] and in test [11] was inactive. Also, the AC50 in [5] was 4.15 µM (active); in test [8], 20 µM (active).
In the case of `CCS(=O)(=O)c1cccnc1S(=O)(=O)NC(=O)Nc1nc(OC)cc(OC)n1`, the call in test [1], in test [2], in test [15], in [16], in test [3] and in test [5] was inactive. The call in [6], in test [7], in [8], in test [18] and in test [11] was inactive. Moreover, the AC50 in [10] was 20 µM (active).

In general, AC50 refers to the concentration at which the activity in the assay is half-maximal.
